# PubChem BioAssay (NCATS)
# Results filed as inconclusive are left out. A call without a number means that no potency is given here. Calls of active or inactive are those of the source. The call rests on the fitted dose curve; in most records, active means well fitted curve in the direction sought with a large enough effect; inconclusive means small, poorly fitted or top-dose-only effect, or another doubt; inactive means no such curve, though single readings can be large; an effect the other way counts as inactive or inconclusive.
# Legend:
# [1] = target: Metallo-beta-lactamase type 2 (Klebsiella pneumoniae) (UniProt C7C422); test: qHTS to identify inhibitors of the New Delhi Metallo-beta-lactamase (NDM): assay validation screen against the NCATS LOPAC Collection (AID 1794843); further: series mostly up to about 38 µM
# Procedure, shortened: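 Absorbance at 485 nm from nitrocefin turnover (50 uM solution added), read at plateau, gives the read-out. Compounds in DMSO were incubated first with 2 nM final NDM-1 in pH 7.0 HEPES buffer containing 1 uM ZnSO4 and 0.01% Tween20.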
# [2] = target: Glutathione peroxidase 1 (Homo sapiens) (UniProt P07203); test: Primary qHTS Assay for Inhibitors of Recombinant Selenoprotein Glutathione Peroxidase 1 (GPX1) (AID 1845191); further: nearly all actives have a fitted effect of over 65% in size
# Procedure, shortened: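 GR-coupled assay: compounds preincubated 30 min at room temperature with GPX1, then reaction started with CHP; final 10 nM GPX1, 1 mM GSH, 0.5 mM CHP, 0.5 mM NADPH, 100 nM GR, 0.01% BSA, pH 7.5 Tris buffer. NADPH fluorescence (340/450 nm) read at 0 and 15 min.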
# [3] = target: Phospholipid hydroperoxide glutathione peroxidase GPX4 (Homo sapiens) (UniProt P36969); test: Primary qHTS Assay for Inhibitors of Recombinant Selenoprotein Glutathione Peroxidase 4 (GPX4) (AID 1845192); further: nearly all actives have a fitted effect of over 65% in size
# Procedure, shortened: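 GR-coupled assay: recombinant GPX4 preincubated 30 min with compound at room temperature; final 200 nM GPX4, 1 mM GSH, 0.5 mM cumene hydroperoxide, 0.5 mM NADPH, 100 nM GR, 0.01% BSA, pH 7.5 Tris. NADPH fluorescence (340/450 nm) read at 0 and 15 min.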
# [4] = Quantitative High-Throughput drug screen in 47 multiple myeloma cell lines against the NCATS MIPE library collection: Delta47_JCRB cell viability assay (AID 1918925; further: nearly all actives have a fitted effect of over 45% in size; further: potency means the concentration at half of the fitted maximal effect)
# Procedure, shortened: (§1)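 CellTiter-Glo luminescence (ATP) after 48 h compound exposure, 37C/5% CO2; 500 cells/well; MIPE 4.0 approved/investigational drugs pinned in; DMSO = 100%, media only = 0% viability.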
# [5] = Quantitative High-Throughput drug screen in 47 multiple myeloma cell lines against the NCATS MIPE library collection: EJM_DSMZ cell viability assay (AID 1918926; further: nearly all actives have a fitted effect of over 30% in size; further: potency means the concentration at half of the fitted maximal effect)
# Procedure, shortened: as §1
# [6] = Quantitative High-Throughput drug screen in 47 multiple myeloma cell lines against the NCATS MIPE library collection: AMO1_DSMZ cell viability assay (AID 1918927; further: nearly all actives have a fitted effect of over 30% in size; further: potency means the concentration at half of the fitted maximal effect)
# Procedure, shortened: as §1
# [7] = Quantitative High-Throughput drug screen in 47 multiple myeloma cell lines against the NCATS MIPE library collection: ARP1_JJKsccF8 cell viability assay (AID 1918928; further: nearly all actives have a fitted effect of over 40% in size; further: potency means the concentration at half of the fitted maximal effect)
# Procedure, shortened: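 ATP readout (CellTiter-Glo), 48 h drug incubation, 37 °C/5% CO2, 500 cells per well; normalisation to DMSO (100%) and media-only (0%) controls.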
# [8] = Quantitative High-Throughput drug screen in 47 multiple myeloma cell lines against the NCATS MIPE library collection: Karpas620_DSMZ cell viability assay (AID 1918959); further: nearly all actives have a fitted effect of over 30% in size; further: potency means the concentration at half of the fitted maximal effect
# Procedure, shortened: (§2)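 Inhibition of cell viability is measured here. Each line was plated at 500 cells per well, treated with MIPE 4.0 drugs, kept 48 hours at 37C, then assayed for ATP content by CellTiter-Glo luminescence.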
# [9] = target: Luciferin 4-monooxygenase (Photinus pyralis) (UniProt P08659); test: Primary firefly luciferase (FLuc) qHTS assay for identification of artifact compounds. (AID 1845220); conditions: outcome: dose series up to 54.1 µM; further: nearly all actives have a fitted effect of over 60% in size
# Procedure, shortened: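 Enzymatic FLuc inhibition assay: compounds pre-exposed to luciferin/ATP (10 uM each) for 15 min, then purified P. pyralis enzyme at 10 nM added. Read-out: luminescence at 5 min.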
# [10] = tested on: Nanoluciferase (engineered Oplophorus gracilirostris luciferase); test: Primary Nanoluciferase (NLuc) qHTS assay for identification of artifact compounds. (AID 1845222);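 further: NLuc secreted into diluted conditioned medium of S16 cells; series mostly up to about 54 µM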
# Procedure, shortened: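 S16 cell supernatant NLuc, 1:55; cpds qHTS; 15 min RT dark; Nano-Glo substrate 1:100, 5 min; luminescence; Hill fit of % inhibition.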
# [11] = Primary redox qHTS assay for identification of artifact compounds. (AID 1845223)
# Procedure, shortened: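 Amplex Red (25 uM) and HRP (250 mU/mL) in HBSS, with compounds for 15 min, then 250 uM DTT for 30 min, room temperature, dark. Fluorescence 525/598 nm read; normalized to DMSO and 10 uM DA3003; Hill fit.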
# [12] = Quantitative High-Throughput drug screen in 47 multiple myeloma cell lines against the NCATS MIPE library collection: FR4_PLB cell viability assay (AID 1918924; further: nearly all actives have a fitted effect of over 35% in size; further: potency means the concentration at half of the fitted maximal effect)
# Procedure, shortened: as §2
# [13] = Quantitative High-Throughput drug screen in 47 multiple myeloma cell lines against the NCATS MIPE library collection: ARD_JJKsccE7 cell viability assay (AID 1918929; further: potency means the concentration at half of the fitted maximal effect)
# Procedure, shortened: as §1
# [14] = Primary fluorescence-based thiol-reactive (MSTI) qHTS assay for identification of artifact compounds. (AID 1845221); further: nearly all actives have a fitted effect of over 65% in size; further: potency means the concentration at half of the fitted maximal effect
# Procedure, shortened: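 One-hour, room-temperature, dark incubation of compound with 4 uM MSTI in PBS (pH 7.4, 2% DMSO) precedes a fluorescence read at 525 nm excitation, 598 nm emission; Hill-equation fitting yields concentration-response values.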
# [15] = Viability counterscreen for antagonist of constitutive androstane receptor (CAR) against the NCATS DSHEA and TCM libraries (AID 1794837);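 further: compound exposure lasted 24 h before viability reading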
# Procedure, shortened: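 Fluorescence from CellTiter-Fluor reports live-cell protease activity in HepG2-CYP2B6-hCAR cells treated for 24 h with substances alongside 48 uM CITCO.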
# [16] = Viability counterscreen for agonist of constitutive androstane receptor (CAR) against the NCATS DSHEA and TCM libraries (AID 1794838);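 further: cells exposed to compound for 24 h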
# Procedure, shortened: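 In agonist mode, PK11195 is added at 0.75 uM final to HepG2-CYP2B6-hCAR cells dosed with test substances. Cultures incubate 24 h at 37C before a protease-based fluorogenic viability readout.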
# [17] = HepG2 viability counterscreen (readout 2: ATP content) against the NCATS DSHEA and TCM libraries (AID 1794840);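 further: HepG2 cells exposed to substances for about 24 h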
# Procedure, shortened: (§3)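 Cytotoxicity was assessed in HepG2 cells plated at 1,000 cells/well and exposed for about 24 hours to a concentration series. Protease activity and ATP content were measured sequentially in each well.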
# [18] = HepG2 viability counterscreen (readout 1: protease activity) against the NCATS DSHEA and TCM libraries (AID 1794841);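 further: cells exposed to compounds for about 24 h before the protease read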
# Procedure, shortened: as §3
# [19] = target: Nuclear receptor subfamily 1 group I member 3 (Homo sapiens) (UniProt Q14994); test: Primary qHTS for agonist of constitutive androstane receptor (CAR) against the NCATS DSHEA and TCM libraries (AID 1794839);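 further: HepG2 cells expressing human CAR with a CYP2B6 reporter plus PK11195 antagonist; luciferase reporter luminescence read with ONE-Glo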
# Procedure, shortened: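 Cells stably carrying hCAR and a CYP2B6 reporter (HepG2 background) are seeded and allowed 5 h to adhere. Substances at multiple concentrations are added alongside 0.75 µM PK11195, and luciferase signal is measured after 24 h.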
# Chain of Metallo-beta-lactamase type 2 (Klebsiella pneumoniae) (C7C422 whole entry, looked up): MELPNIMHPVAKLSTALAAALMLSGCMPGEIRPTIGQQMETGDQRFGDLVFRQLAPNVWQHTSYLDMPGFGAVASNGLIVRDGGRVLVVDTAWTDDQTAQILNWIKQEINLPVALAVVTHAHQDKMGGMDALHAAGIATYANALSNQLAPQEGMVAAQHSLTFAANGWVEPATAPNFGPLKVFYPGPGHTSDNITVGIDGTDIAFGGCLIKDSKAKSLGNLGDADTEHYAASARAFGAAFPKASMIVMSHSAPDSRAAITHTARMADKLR
# Chain of Glutathione peroxidase 1 (Homo sapiens) (P07203 whole entry, looked up): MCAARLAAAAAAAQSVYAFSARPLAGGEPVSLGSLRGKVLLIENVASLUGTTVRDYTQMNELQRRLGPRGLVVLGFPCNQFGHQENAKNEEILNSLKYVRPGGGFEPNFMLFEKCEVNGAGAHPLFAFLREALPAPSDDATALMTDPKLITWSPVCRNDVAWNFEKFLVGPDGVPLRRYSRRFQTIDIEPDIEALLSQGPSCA
# Chain of Phospholipid hydroperoxide glutathione peroxidase GPX4 (Homo sapiens) (P36969 whole entry, looked up): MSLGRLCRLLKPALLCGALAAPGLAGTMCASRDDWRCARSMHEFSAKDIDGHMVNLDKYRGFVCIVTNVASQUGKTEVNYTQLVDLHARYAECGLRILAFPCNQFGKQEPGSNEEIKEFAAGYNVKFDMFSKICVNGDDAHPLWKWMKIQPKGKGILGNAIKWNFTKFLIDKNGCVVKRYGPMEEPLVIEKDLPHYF
# Chain of Nuclear receptor subfamily 1 group I member 3 (Homo sapiens) (Q14994 whole entry, looked up): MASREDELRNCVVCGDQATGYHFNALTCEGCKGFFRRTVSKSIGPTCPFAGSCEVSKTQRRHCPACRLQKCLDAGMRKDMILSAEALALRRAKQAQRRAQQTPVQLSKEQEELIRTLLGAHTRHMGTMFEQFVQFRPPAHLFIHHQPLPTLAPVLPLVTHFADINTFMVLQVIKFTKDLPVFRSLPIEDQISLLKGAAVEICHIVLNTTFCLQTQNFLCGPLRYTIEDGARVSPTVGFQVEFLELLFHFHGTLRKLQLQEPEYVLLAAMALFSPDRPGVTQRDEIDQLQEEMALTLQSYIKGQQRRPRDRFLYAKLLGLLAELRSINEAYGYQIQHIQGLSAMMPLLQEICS
compound,measurement,setting,value
NC(=O)c1cccc(N)c1,outcome,[1],inactive
same,Potency,[2],inactive
same,Potency,[3],inactive
same,Potency,[4],inactive
same,Potency,[5],inactive
same,Potency,[6],inactive
same,Potency,[7],inactive
same,Potency,[8],inactive
CC1CC2C3CCC4=CC(=O)C=C[C@]4(C)[C@@]3(F)[C@@H](O)C[C@]2(C)[C@@]1(O)C(=O)CO (stereo not given in full),outcome,[1],inactive
same,Potency,[2],inactive
same,Potency,[3],inactive
same,Potency,[5],inactive
same,Potency,[6],0.833 µM (active)
Cc1nnc(C(=O)NC(C)(C)c2nc(C(=O)NCc3ccc(F)cc3)c(O)c(=O)n2C)o1,Potency,[2],inactive
same,Potency,[3],inactive
same,outcome,[9],inactive
same,outcome,[10],inactive
same,Potency,[11],inactive
same,Potency,[12],inactive
same,Potency,[4],inactive
same,Potency,[5],inactive
same,Potency,[6],0.0042 µM (active)
same,Potency,[7],inactive
same,Potency,[8],inactive
CCN(CC)CCn1c(=O)c(Cc2ccc(OC)cc2)nc2ccccc21,outcome,[1],inactive
same,Potency,[2],inactive
same,Potency,[3],inactive
same,Potency,[12],inactive
same,Potency,[5],inactive
same,Potency,[6],inactive
same,Potency,[7],inactive
same,Potency,[13],inactive
same,Potency,[8],inactive
O=C(NCC1CN(c2ccc(N3CCOCC3=O)cc2)C(=O)O1)c1ccc(Cl)s1 (stereo not given),Potency,[2],inactive
same,Potency,[3],inactive
same,outcome,[9],inactive
same,Potency,[14],inactive
same,outcome,[10],inactive
same,Potency,[11],inactive
same,Potency,[5],inactive
same,Potency,[13],23.5 µM (active)
COc1ccc2cc3[n+](cc2c1OC)CCc1cc2c(cc1-3)OCO2,outcome,[15],inactive
same,outcome,[16],inactive
same,outcome,[17],inactive
same,outcome,[18],inactive
same,Potency,[2],inactive
same,Potency,[3],inactive
same,Potency,[12],14.8 µM (active)
same,Potency,[4],5.26 µM (active)
same,Potency,[7],6.62 µM (active)
same,Potency,[13],5.9 µM (active)
same,Potency,[8],14.8 µM (active)
CNC(=O)c1cc(Oc2ccc(NC(=O)Nc3ccc(Cl)c(C(F)(F)F)c3)cc2)ccn1,Potency,[2],inactive
same,Potency,[3],inactive
same,outcome,[9],inactive
same,Potency,[14],inactive
same,outcome,[10],inactive
same,Potency,[11],inactive
same,Potency,[12],20.9 µM (active)
same,Potency,[4],16.6 µM (active)
same,Potency,[5],18.7 µM (active)
same,Potency,[6],5.26 µM (active)
same,Potency,[7],23.5 µM (active)
same,Potency,[13],2.64 µM (active)
same,Potency,[8],3.32 µM (active)
OCc1ccc(-c2nn(Cc3ccccc3)c3ccccc23)o1,outcome,[1],inactive
same,Potency,[2],inactive
same,Potency,[3],inactive
same,Potency,[12],inactive
same,Potency,[4],20.9 µM (active)
same,Potency,[5],inactive
same,Potency,[7],inactive
O=C(O)CCn1c2c(c3ccccc31)C[C@H](NS(=O)(=O)c1ccc(F)cc1)CC2,Potency,[2],inactive
same,Potency,[3],inactive
same,outcome,[9],inactive
same,Potency,[14],1.68 µM (active)
same,outcome,[10],inactive
COc1cc2nc(N3CCCN(C)CC3)nc(NC3CCN(Cc4ccccc4)CC3)c2cc1OC,outcome,[1],inactive
same,Potency,[2],inactive
same,Potency,[12],5.26 µM (active)
same,Potency,[4],2.09 µM (active)
same,Potency,[5],9.35 µM (active)
same,Potency,[6],7.43 µM (active)
same,Potency,[7],8.33 µM (active)
same,Potency,[13],8.33 µM (active)
same,Potency,[8],3.72 µM (active)
O=C(O)c1cccnc1,outcome,[15],inactive
same,outcome,[16],inactive
same,outcome,[19],inactive
same,outcome,[17],inactive
same,outcome,[18],inactive
same,Potency,[2],inactive
same,Potency,[3],inactive
same,Potency,[4],inactive
same,Potency,[5],inactive
same,Potency,[6],inactive
same,Potency,[13],inactive
same,Potency,[8],inactive
CC[C@H](C)C(=O)O[C@H]1C[C@@H](C)C=C2C=C[C@H](C)[C@H](CC[C@@H]3C[C@@H](O)CC(=O)O3)[C@H]21,Potency,[2],inactive
same,Potency,[3],inactive
same,outcome,[9],inactive
same,Potency,[14],inactive
same,outcome,[10],inactive
same,Potency,[11],inactive
same,Potency,[5],inactive
same,Potency,[6],inactive
same,Potency,[7],23.5 µM (active)
same,Potency,[13],inactive
same,Potency,[8],inactive
CNS(=O)(=O)CCc1ccc2[nH]cc(C3CCN(C)CC3)c2c1,outcome,[1],inactive
same,Potency,[2],inactive
same,Potency,[3],inactive
same,outcome,[9],inactive
same,Potency,[14],inactive
same,outcome,[10],inactive
same,Potency,[11],inactive
same,Potency,[12],16.6 µM (active)
same,Potency,[4],1.18 µM (active)
same,Potency,[6],2.35 µM (active)
same,Potency,[13],10.5 µM (active)
same,Potency,[8],inactive
CCCCS(=N)(=O)CCC(N)C(=O)O (stereo not given),outcome,[1],inactive
same,Potency,[2],inactive
same,Potency,[3],inactive
same,Potency,[4],inactive
same,Potency,[6],inactive
same,Potency,[7],inactive
NC(=O)c1ccc2[nH]ccc2c1,outcome,[1],inactive
same,Potency,[2],inactive
same,Potency,[3],inactive
same,Potency,[4],inactive
same,Potency,[7],inactive
same,Potency,[8],inactive
CN(C)CCc1c[nH]c2ccc(C[C@H]3COC(=O)N3)cc12,Potency,[2],inactive
same,Potency,[3],inactive
same,outcome,[9],inactive
same,Potency,[14],inactive
same,outcome,[10],inactive
same,Potency,[11],inactive
same,Potency,[12],inactive
same,Potency,[4],inactive
same,Potency,[5],inactive
same,Potency,[6],inactive
same,Potency,[7],inactive
same,Potency,[13],inactive
same,Potency,[8],inactive
NNC(=O)c1ccncc1,outcome,[15],inactive
same,outcome,[16],inactive
same,outcome,[19],inactive
same,outcome,[17],inactive
same,outcome,[18],inactive
same,Potency,[2],inactive
same,Potency,[3],inactive
same,Potency,[12],inactive
same,Potency,[4],inactive
same,Potency,[6],inactive
same,Potency,[7],inactive
same,Potency,[13],inactive
same,Potency,[8],inactive
Clc1ccccc1CN1CCc2sccc2C1,Potency,[2],inactive
same,Potency,[3],inactive
COc1cc2c(Nc3ccc(Br)cc3F)ncnc2cc1OCC1CCN(C)CC1,Potency,[2],inactive
same,Potency,[3],inactive
same,outcome,[9],inactive
same,Potency,[14],inactive
same,outcome,[10],inactive
same,Potency,[5],23.5 µM (active)
same,Potency,[8],inactive
CC1(C)[C@H](C(=O)O)N2C(=O)C[C@H]2S1(=O)=O,Potency,[2],inactive
same,Potency,[3],inactive
same,outcome,[9],inactive
same,Potency,[14],inactive
same,outcome,[10],inactive
same,Potency,[11],inactive
same,Potency,[12],inactive
same,Potency,[4],inactive
same,Potency,[5],inactive
same,Potency,[7],inactive
same,Potency,[8],inactive
CCN(CC)CC#CCOC(=O)C(O)(c1ccccc1)C1CCCCC1 (stereo not given),outcome,[1],inactive
same,Potency,[2],inactive
same,Potency,[3],inactive
same,Potency,[12],inactive
same,Potency,[4],inactive
same,Potency,[5],inactive
